This passage reports binding signal and Kd results from paper PMC5913336, “True equilibrium measurement of transcription factor-DNA binding affinities using automated polarization microscopy”.

The assay concerns the target Ttk-PF (Drosophila melanogaster, UniProt P17789 499-564). The assay is described as follows: FP; 33 mM phosphate pH 7.0, 90 mM NaCl, 0.01% Tween 20, 0.1 mM DTT, 0.5% agarose; room temperature. The note with it: dsDNA, one strand shown.
As for GCGCCAGGATAAC, the binding signal was 2.76 Kd / Kd of best base at the position. Take TCGCCACGATAAC: the binding signal was > 208 Kd / Kd of best base at the position.

Turning to TCGCCAGGATGAC, the binding signal was 3.28 Kd / Kd of best base at the position. Same read-out and setting: in the case of TCGCCAGGATAAA it was 1.28 Kd / Kd of best base at the position; in that of TGGCCAGGATAAC, 2.43 Kd / Kd of best base at the position; in that of TAGCCAGGATAAC, 1.69 Kd / Kd of best base at the position.

Regarding TCGCTAGGATAAC, the binding signal was > 208 Kd / Kd of best base at the position. TCGCGAGGATAAC: the binding signal was 67.2 Kd / Kd of best base at the position. With TCGCCAGGATAAG, the binding signal is 1.76 Kd / Kd of best base at the position. Same read-out and setting: under TCGCCAGGATACC stands 3.82 Kd / Kd of best base at the position; under TCGCCAGGATCAC, 7.79 Kd / Kd of best base at the position. On to TCGCCAGGCTAAC, for which the binding signal was 5.16 Kd / Kd of best base at the position. Regarding TCGCCAGAATAAC, the binding signal is > 208 Kd / Kd of best base at the position. With TCGCCAGGATAGC, the binding signal was 1 Kd / Kd of best base at the position. With ACGCCAGGATAAC, the binding signal was 2.88 Kd / Kd of best base at the position. In the case of TCGCCAAGATAAC, the binding signal was 124 Kd / Kd of best base at the position. Take TCGCCAGGAAAAC: the binding signal was 13.5 Kd / Kd of best base at the position. With TCGACAGGATAAC, the binding signal is 26.7 Kd / Kd of best base at the position. TCGCCAGGATAAC yielded a Kd of approximately 0.048 µM. TCGCCAGGATTAC: the binding signal was 1.69 Kd / Kd of best base at the position.

On to TCGCCAGGGTAAC, for which the binding signal is 8.56 Kd / Kd of best base at the position. With TCGCCAGGAGAAC, the binding signal is 8.25 Kd / Kd of best base at the position. In the case of TTGCCAGGATAAC, the binding signal is 1.71 Kd / Kd of best base at the position. Regarding TCGCCAGGATAAT, the binding signal was 1.84 Kd / Kd of best base at the position.

On to TCTCCAGGATAAC, for which the binding signal was 3.54 Kd / Kd of best base at the position. On the same count and under the same terms, in the case of TCGCAAGGATAAC it was > 208 Kd / Kd of best base at the position. Same read-out and setting: under TCGCCAGCATAAC stands 5.81 Kd / Kd of best base at the position; under TCGCCGGGATAAC, > 208 Kd / Kd of best base at the position; under TCGTCAGGATAAC, > 208 Kd / Kd of best base at the position. For TCGCCAGTATAAC, the binding signal was > 208 Kd / Kd of best base at the position. Take TCACCAGGATAAC: the binding signal was 5.13 Kd / Kd of best base at the position.

For TCGCCAGGACAAC, the binding signal is 12.9 Kd / Kd of best base at the position. For the sequence TCGCCAGGATATC, the binding signal was 1.65 Kd / Kd of best base at the position. On the same count and under the same terms, in the case of TCGCCTGGATAAC it was > 208 Kd / Kd of best base at the position. On the same count and under the same terms, in the case of TCGCCAGGTTAAC it was 12.8 Kd / Kd of best base at the position. Consider TCGCCCGGATAAC, for which the binding signal was > 208 Kd / Kd of best base at the position.

With TCGGCAGGATAAC, the binding signal was 1.42 Kd / Kd of best base at the position.

In the case of TCCCCAGGATAAC, the binding signal was 2.9 Kd / Kd of best base at the position. On the same count and under the same terms, under TCGCCATGATAAC stands > 208 Kd / Kd of best base at the position.

The term Kd denotes the free concentration of one partner at which half of the binding sites on the other are occupied at equilibrium, for simple one-to-one binding. Lower therefore signals tighter binding.
